Experimental data reported in PubChem BioAssay (Tox21).
Values without a mark were called inactive. Activity calls are given as the source filed them. The call rests on the fitted dose curve; in most records, active means well fitted curve in the direction sought with a large enough effect in the repeat runs; inconclusive means weak or mixed curves; inactive means flat fitted curve, though single readings scatter.

Assay: qHTS assay to test for compound auto fluorescence at 460 nm (blue) in HEK293 cells (AID 720678)
Settings: blue autofluorescence 405/460 nm; series mostly up to 91.3 µM; fluorescence, % of triamterene: at the top concentration
Excerpt: National Center for Advancing Translational Sciences [NCATS]
NIH Chemical Genomics Center [NCGC]
U.S. Environmental Protection Agency [EPA]
National Institutes of Environmental Health Sciences [NIEHS]
National Toxicology Program [NTP]
U.S. Food and Drug Administration [FDA]
Compound auto fluorescence often interferes with screening of the compound library against various biological targets and signaling pathways. Some of these compounds may have fluorophoric properties. Such properties may interfere with the assay outputs resulting in false positives and/or negatives. To decrease such complications and ensure the compound activities are relevant in terms of biological response, the Tox21 10K compound library was screened for auto fluorescence.
From the fluorophores used as reporter signals in our screening assays, the auto fluorescence equivalencies of compounds against three fluorophores have been evaluated: Triamterene, Fluorescein and Rose Bengal sodium for blue, green and red fluorescence, respectively. The fluorescence intensities were measured using Excitation/Emission wavelengths at 405/460nm, 485/535nm and 540/590nm for blue, green and red labels, respectively. This assay includes the blue fluorescence data.
Tox21 Assay Protocol Summary:
2,000 HEK293 cells in 5 uL of culture medium containing 10% dialyzed FBS per well were dispensed into black wall/clear bottom 1536-well plates using a Multidrop Combi Dispenser (Thermo Scientific). The assay plates were incubated for 4-5 hr at 37C to allow cell attachment to the well bottom, followed by the transfer of 23 nL compound or DMSO vehicle by a pintool work station (Kalypsys, San Diego, CA). After the assay plates were incubated overnight at 37C and 5% CO2, fluorescence intensities in the assay plates were measured by an Envision (PerkinElmer, Shelton, CT) plate reader using three labels for measuring blue, green and red fluorescence at […] 460, 535 and 590nm respectively.
On the % scale 0 is the no-effect control and ±100 the full control effect.

SMILES | fluorescence, % of triamterene | Potency
CCN(CC)CCOc1ccccc1C(=O)CCc1ccccc1 | 0.118% [at 46 µM] | –
COc1ccc2nc(S(=O)Cc3ncc(C)c(OC)c3C)[nH]c2c1 (stereo not given) | – | inactive
C[C@H](CS)C(=O)N1CCC[C@H]1C(=O)O | -0.0354% [at 46 µM] | –
CC1CCCO1 (stereo not given) | 0.0803% | –
O=C(O)CNC(=O)c1ccccc1I | -0.0548% [at 46 µM] | –
Cc1ccc(NC(=O)N(C)C)cc1NC(=O)N(C)C | -0.0112% | –
CC(=O)OCC(=O)[C@@]1(OC(C)=O)[C@@H](C)C[C@H]2[C@@H]3C[C@H](F)C4=CC(=O)C=C[C@]4(C)[C@@]3(F)[C@@H](O)C[C@@]21C | 0.0054% [at 46 µM] | –
BrC(Br)C(Br)Br | 0.0047% | –
CCCCCCCC(=O)Oc1c(Br)cc(C#N)cc1Br | 0.0316% | –
C[C@@H]1[C@H](O)[C@@H](C)/C=C/C=C\C=C\C=C\C=C\C=C\C=C\[C@H](O[C@@H]2O[C@H](C)[C@@H](O)[C@H](N)[C@@H]2O)C[C@@H]2O[C@](O)(C[C@@H](O)C[C@@H](O)[C@H](O)CC[C@@H](O)C[C@@H](O)CC(=O)O[C@H]1C)C[C@H](O)[C@H]2C(=O)O (stereo in doubt) | – | inactive
CC[C@H]1OC(=O)[C@H](C)[C@@H](O[C@H]2C[C@@](C)(OC)[C@@H](O)[C@H](C)O2)[C@H](C)[C@@H](O[C@@H]2O[C@H](C)C[C@H](N(C)C)[C@H]2O)[C@](C)(O)C[C@@H](C)CN(C)[C@H](C)[C@@H](O)[C@]1(C)O | – | inactive
Cc1ccc(N(CCO)CCO)cc1 | 0.485% | –
CC1C(C)(C)C2=C(C(=O)CCC2)C1(C)C (stereo not given) | -0.0182% | –
O=C(NC(Cc1cc(=O)[nH]c2ccccc12)C(=O)O)c1ccc(Cl)cc1 (stereo not given) | 0.0171% [at 46 µM] | –
Nc1ccc(N=Nc2ccc(N)cc2)cc1 | -0.43% [at 46 µM] | –
CC[C@H]1OC(=O)[C@H](C)[C@@H](O[C@H]2C[C@@](C)(OC)[C@@H](O)[C@H](C)O2)[C@H](C)[C@@H](O[C@@H]2O[C@H](C)C[C@H](N(C)C)[C@H]2O)[C@](C)(O)C[C@@H](C)/C(=N\OCOCCOC)[C@H](C)[C@@H](O)[C@]1(C)O | – | inactive
CC(C)C(=O)OCCOc1ccccc1 | -0.0135% | –
Cc1cc([N+](=O)[O-])ccc1N | -0.0214% | –
CC(CN(CCN(CC(C)OCCO)CC(C)OCCO)CC(C)OCCO)OCCO (stereo not given) | -0.053% [at 95.7 µM] | –
CSSc1ccoc1C | -0.0094% | –

SMILES | fluorescence, % of triamterene | Potency
CC1=C2[C@@H]([C@H](C)CC[C@H]2/C=C(\C)C(=O)O)[C@H](O)C1 | 5.46% | –
CCN(CC)CCNC(=O)c1cc(Cl)c(N)cc1OC | -0.104% [at 46 µM] | –
CC(C)N(C)C | -0.0666% | –
CCCCCCOC(=O)CCCCC | -0.0867% | –
COc1ccc(-c2cc(C(F)F)nn2-c2ccc(S(N)(=O)=O)cc2)cc1F | 0.0965% [at 46 µM] | –
O=C(c1ccccc1)C1CCC1 | 0.064% | –
CC(C)COC(=O)COc1cc(Cl)c(Cl)cc1Cl | 0.0082% | –
CCCCCCCCCCCCCCCCCC(=O)OCC(CC)CCCC (stereo not given) | -0.0052% | –
C=C(C)C(=O)OCCC(F)(F)C(F)(F)C(F)(F)C(F)(F)C(F)(F)C(F)(F)F | -0.25% | –
O=C(c1ccccc1)c1ccc(O)cc1 | -0.215% [at 95.7 µM] | –
O=C(O)c1cccc(C[C@@H]2COc3ccc(OCc4nc5cc(F)ccc5s4)cc3[C@@H]2O)c1 | -0.076% | –
O=S(=O)(Cl)c1c(Cl)cccc1Cl | 0.369% | –
Cc1ccc(Cl)cc1N | 0.0605% [at 95.7 µM] | –
c1ccc2sc(SSc3nc4ccccc4s3)nc2c1 | -0.0261% [at 46 µM] | –
CNS(=O)(=O)c1cc(C(=O)N2CCC(CCN3C4CCC3CC(n3c(C)nc5ccccc53)C4)(c3cccc(F)c3)CC2)c(Cl)cc1F (stereo not given) | -0.112% | –
CNc1c2c(nn1C)CCCC2 | -0.0415% [at 46 µM] | –
Cc1ccc2nc(N)[nH]c(=O)c2c1Sc1ccncc1 | 0.141% [at 46 µM] | –
N[C@@H](Cc1cc(I)c(O)c(I)c1)C(=O)O | 0.0907% [at 46 µM] | –
CC[C@@H](CO)NCCN[C@@H](CC)CO | 0.0077% [at 18.6 µM] | –
O=[N+]([O-])c1ccc2ncccc2c1 | 0.0362% | –
